Where “and” joins values, the source holds several entries; their conditions need not be identical. Equal entries are not always repeated. Out of some 5,500 compounds screened, about 2,000 (36%) were called active. Another 18% or so got no clear call; they are omitted. No stated cut-off is given here; in the data, active means normalized growth mostly below about 0.91 (no sharp cut-off); inconclusive means no clear call, values can overlap the other calls; inactive means mostly above about 0.92. This is one part of the list.
Assay: chemical genetic growth profiling, strain panel (AID 1159580);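 further: tested at 20 µM; growth read once vehicle control cultures reached saturation at 30 °C; 1 = growth at the plate median or of vehicle wells; lower values mean less growth of the strain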
Settings: S. cerevisiae deletion strains, growth OD

Measured: normalized growth

CN(C)c1nc(N(C)C)nc(N(C)C)n1
inactive: locus YAL021C, strain ccr4, active compounds read low 0.992 | locus YAL026C, strain drs2, active compounds read low 0.979 | locus YAL030W, strain snc1, active compounds read low 1 | locus YAL040C, strain CLN3, active compounds read low 0.972 | locus YBL061C, strain skt5, active compounds read low 0.959 | locus YBR009C, strain hhf1, active compounds read low 0.97 | locus YBR021W, strain FUR4, active compounds read low 1 | locus YBR023C, strain chs3, active compounds read low 0.969 | locus YBR171W, strain sec66, active compounds read low 0.976 | locus YBR229C, strain ROT2, active compounds read low 1.01 | locus YBR231C, strain swc5, active compounds read low 0.971 | locus YBR279W, strain paf1, active compounds read low 1.01 | locus YCL011C, strain gbp2, active compounds read low 0.959 | locus YCL016C, strain dcc1, active compounds read low 0.966 | locus YCL029C, strain bik1, active compounds read low 1.03 | locus YCL061C, strain MRC1, active compounds read low 0.979 | locus YCL069W, strain vba3, active compounds read low 0.986 | locus YCR088W, strain abp1, active compounds read low 0.989 | locus YDL005C, strain med2, active compounds read low 0.984 | locus YDL035C, strain GPR1, active compounds read low 1.02 | locus YDL040C, strain nat1, active compounds read low 0.991 | locus YDL074C, strain BRE1, active compounds read low 0.991 | locus YDL101C, strain DUN1, active compounds read low 1.01 | locus YDL134C, strain PPH21, active compounds read low 1.01 | locus YDL185W, strain tfp1, active compounds read low 1.02 | locus YDL192W, strain arf1, active compounds read low 1.02 | locus YDR001C, strain nth1, active compounds read low 0.977 | locus YDR069C, strain doa4, active compounds read low 0.979 | locus YDR101C, strain arx1, active compounds read low 1.01 | locus YDR137W, strain rgp1, active compounds read low 0.924 | locus YDR150W, strain NUM1, active compounds read low 1 | locus YDR159W, strain sac3, active compounds read low 0.963 | locus YDR162C, strain NBP2, active compounds read low 1.02 | locus YDR195W, strain ref2 0.998 | locus YDR297W, strain sur2, active compounds read low 0.981 | locus YDR318W, strain mcm21, active compounds read low 1.02 | locus YDR334W, strain swr1, active compounds read low 0.942 | locus YDR335W, strain msn5, active compounds read low 0.97 | locus YDR363W, strain ESC2, active compounds read low 1.03 | locus YDR388W, active compounds read low 1.02 | locus YDR392W, strain spt3, active compounds read low 0.899 | locus YDR502C, strain sam2, active compounds read low 1.01 | locus YEL003W, strain gim4, active compounds read low 0.987 | locus YEL037C, strain rad23, active compounds read low 0.988 | locus YEL061C, strain CIN8 (second series), active compounds read low 0.976 | locus YEL061C, strain CIN8, active compounds read low 1 | locus YER002W, strain NOP16, active compounds read low 0.995 | locus YER015W, strain faa2, active compounds read low 0.969 | locus YER016W, strain bim1, active compounds read low 0.987 | locus YER110C, active compounds read low 1.02 | locus YER111C, strain swi4, active compounds read low 0.981 | locus YER155C, strain BEM2 (second series), active compounds read low 0.975 | locus YER155C, strain BEM2, active compounds read low 1 | locus YER167W, strain BCK2, active compounds read low 1.01 | locus YFR010W, strain ubp6, active compounds read low 0.956 | locus YGL078C, strain dbp3, active compounds read low 1.01 | locus YGL086W, strain mad1, active compounds read low 1 | locus YGL167C, strain pmr1, active compounds read low 0.975 | locus YGL173C, strain kem1, active compounds read low 0.959 | locus YGL227W, strain vid30, active compounds read low 0.989 | locus YGL240W, strain doc1, active compounds read low 0.966 | locus YGL248W, strain PDE1, active compounds read low 1.01 | locus YGL253W, strain hxk2, active compounds read low 0.987 | locus YGR078C, strain PAC10, active compounds read low 1 and 0.999 | locus YGR135W, strain pre9, active compounds read low 1.03 | locus YGR252W, strain gcn5, active compounds read low 1.05 | locus YHR013C, strain ard1, active compounds read low 0.964 | locus YHR027C, strain rpn1, active compounds read low 0.959 | locus YHR030C, strain SLT2, active compounds read low 1.01 and 0.974 | locus YHR079C, strain IRE1 (second series), active compounds read low 1.02 | locus YHR079C, strain IRE1, active compounds read low 0.981 | locus YHR094C, strain hxt1, active compounds read low 1.02 | locus YHR129C, strain ARP1, active compounds read low 1.01 | locus YHR142W, strain chs7, active compounds read low 0.929 | locus YHR200W, strain rpn10, active compounds read low 1.02 | locus YIL066C, strain RNR3, active compounds read low 1.01 | locus YIL073C, strain SPO22, active compounds read low 1.09 | locus YIL125W, strain kgd1, active compounds read low 1.02 | locus YIR030C, strain dcg1, active compounds read low 1.03 | locus YJL092W, strain hpr5, active compounds read low 0.988 | locus YJL095W, strain BCK1 (second series), active compounds read low 0.975 | locus YJL095W, strain BCK1, active compounds read low 1 and 0.97 | locus YJL115W, strain asf1, active compounds read low 0.959 | locus YJL129C, strain trk1, active compounds read low 0.999 | locus YJL134W, strain LCB3, active compounds read low 1.01 | locus YJL154C, strain vps35, active compounds read low 0.986 | locus YJL164C, strain tpk1, active compounds read low 0.989 | locus YJL166W, strain qcr8, active compounds read low 0.958 | locus YJL168C, strain set2, active compounds read low 1.01 | locus YJL187C, strain SWE1 (second series), active compounds read low 1 | locus YJL187C, strain SWE1, active compounds read low 0.978 | locus YJR043C, strain POL32, active compounds read low 1.01 | locus YJR066W, strain TOR1, active compounds read low 0.947

— PubChem BioAssay AID1159580 (chemical genetic matrix, 2015)
